Results reported in PubChem BioAssay AID583 (Sanford-Burnham Center for Chemical Genomics, 2007).
Several values for one entry are separate records, joined by “and”; a condition that tells them apart may be missing. Equal values may be shown once. Screen size: about 140,000 compounds; about 80 (0.06%) were called active. Rule as the data show it: active = displacement above about 50%; inactive = the rest. Many of the other results were omitted from the sample, so actives are more common in it than they were. The source holds several records for some structures; these can differ, active in one and inactive in another.

Target: Heat shock 70 kDa protein 1A (Homo sapiens) (UniProt P0DMV8)
Experiment: Hsp70 inhibitors, probe displacement, primary screen, biochemical, fluorescence polarization (AID 583);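 also: plate controls were vehicle for no effect and reference ligand for full effect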
Conditions: mP, at 20 µM, stronger effect = higher value

Sequence of Heat shock 70 kDa protein 1A (Homo sapiens) (P0DMV8 whole entry, looked up): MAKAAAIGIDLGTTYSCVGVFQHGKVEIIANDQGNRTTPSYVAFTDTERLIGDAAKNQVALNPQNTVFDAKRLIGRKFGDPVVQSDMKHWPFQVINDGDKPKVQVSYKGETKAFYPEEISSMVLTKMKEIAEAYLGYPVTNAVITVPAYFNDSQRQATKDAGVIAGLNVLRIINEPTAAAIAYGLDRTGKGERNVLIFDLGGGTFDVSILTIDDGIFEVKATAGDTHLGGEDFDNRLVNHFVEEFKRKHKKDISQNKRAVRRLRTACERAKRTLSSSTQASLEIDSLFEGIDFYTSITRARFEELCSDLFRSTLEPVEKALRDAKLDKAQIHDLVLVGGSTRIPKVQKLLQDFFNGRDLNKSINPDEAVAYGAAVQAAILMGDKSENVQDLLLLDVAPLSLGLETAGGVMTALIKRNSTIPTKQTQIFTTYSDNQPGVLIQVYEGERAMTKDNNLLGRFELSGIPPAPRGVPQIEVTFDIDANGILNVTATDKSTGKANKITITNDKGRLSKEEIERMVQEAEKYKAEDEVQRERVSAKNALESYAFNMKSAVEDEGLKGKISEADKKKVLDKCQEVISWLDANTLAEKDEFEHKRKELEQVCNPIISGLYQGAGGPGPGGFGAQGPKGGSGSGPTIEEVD

SMILES	displacement
O=C(c1coc(=O)c(Br)c1)N1CCCc2ccccc21	6.5% (inactive)
O=C(O)C1Nc2ccc([N+](=O)[O-])cc2C2C=CCC12 (centres undefined)	102% (active)
COc1cccc(CN(CC2CCCO2)S(=O)(=O)c2ccc(S(=O)(=O)NCC3CCCO3)cc2)c1OC (centres undefined)	-2.5% (inactive)
O=C1NC(=O)N(c2ccccc2F)C(=O)/C1=C/c1ccc(I)o1	20.6% (inactive)
O=C1/C(=C\c2ccc(-c3ccc([N+](=O)[O-])cc3)o2)SC(=S)N1c1ccc(O)cc1	1.6% (inactive)
CCc1nnc(SCC(=O)N2CCCc3ccccc32)nc1CC	0.4% (inactive)
O=C1C(=Cc2ccc(I)o2)C(=O)c2ccccc21	10.7% (inactive)
O=[N+]([O-])c1cc(-c2nnc(-c3ccc(Br)o3)o2)cc([N+](=O)[O-])c1	0.4% (inactive)
S=c1[nH]nc(-c2cccc(Cl)c2)n1-c1ccccc1	4% (inactive)
Cc1cc(I)c2c(c1)C1C=CCC1C(C(=O)O)N2 (centres undefined)	23.8% (inactive)
Cc1ccc(NC(=O)c2ccccc2Br)cc1	1.9% (inactive)
O=[N+]([O-])c1ccc(C2Nc3ccc([N+](=O)[O-])cc3C3C=CCC32)cc1 (centres undefined)	0.4% (inactive)
COc1cc(/C=C2/SC(=S)NC2=O)cc(Cl)c1OCc1cccc2ccccc12	99.9% (active)
Cc1cc(NC(=O)c2ccc(-c3cccc(Cl)c3)o2)ccc1NC(=O)c1ccco1	-0.3% (inactive)
COc1cc(/C=C2/SC(=S)NC2=O)cc(Cl)c1OCc1ccc(Cl)cc1Cl	94.8% (active)
CCOC(=O)c1[nH]cnc1C(=O)NCc1ccccc1	88.8% (active)
CC(=NCCCn1ccnc1)c1c(-c2ccccc2)[nH]n(-c2nc3ccccc3s2)c1=O	0.5% (inactive)
Cc1cc(N2C(=O)NC(=O)/C(=C\c3ccco3)C2=O)ccc1Br	40.3% (inactive)
CCN(CC)C(=O)CSc1nnc(CCN)o1	-0.4% (inactive)
Cc1ccc(C)n1-c1cc(C(=O)O)ccc1Cl	89.5% (active)

SMILES	displacement
N#Cc1c2c(c(NCCCN3CCOCC3)n3c1nc1ccccc13)CCC2	3.4% (inactive)
CC1CCCCN1CCNC(=O)CC1Oc2ccccc2NC1=O (centres undefined)	9.4% (inactive)
O=C(c1ccc(N2CCN(C(=O)c3ccccc3F)CC2)cc1)c1cccc(F)c1	-2.9% (inactive)
Cc1ccc(NC2=C(Cl)C(=O)N(c3ccccc3Cl)C2=O)cc1C	0.5% (inactive)
COc1ccc(OC)c(C=NN2CCN(Cc3ccccc3Cl)CC2)c1	-1.8% (inactive)
CCN1C(=O)/C(=C\c2ccc(OCc3ccccc3Cl)cc2)SC1=S	-2.5% (inactive)
CCOC(=O)c1c(NC(=O)c2cccnc2)sc2c1CCCC2	6.4% (inactive)
Cc1cccc(OCC(=O)N2CCN(C(=O)c3cccs3)CC2)c1	-2.2% (inactive)
NC(=O)CN1CCOCCN(CC(N)=O)CCOCC1	-5% (inactive)
CCOC(=O)C1CCN(C(=O)CSCCSCC(=O)N2CCC(C(=O)OCC)CC2)CC1	-0.9% (inactive)
Cc1ccc(-n2[nH]c(C)c(C=Nc3ccc(C)cn3)c2=O)cc1	2% (inactive)
Cc1ccc(C)n1-c1ccc(C(=O)O)cc1	16% (inactive)
Cc1ccc(N2C(=O)C3CC=C(c4ccccc4)CC3C2=O)cc1 (centres undefined)	-0.4% (inactive)
COc1ccc(C2Nc3ccccc3NC3=C2C(=O)CC(c2ccc(Cl)cc2)C3)cc1 (centres undefined)	-0.1% (inactive)
COC(=S)N/C(=N/S(=O)(=O)c1ccc(Cl)cc1)c1ccccc1	0.8% (inactive)
Cc1ccc(C)n1-c1ccc(O)c(C(=O)O)c1	98.2% (active)
O=C(Cn1c(=O)n(CC2CCCO2)c(=O)c2ccccc21)N1CCN(c2ccccc2)CC1 (centres undefined)	4.1% (inactive)
Oc1[nH]c2ccccc2c1N=Nc1nc(-c2ccccc2)c2cc(Br)ccc2n1	-0.1% (inactive)
CCN1C(=O)/C(=C2\SC(=O)N(Cc3ccccc3)C2=O)c2ccccc21	-2.9% (inactive)
O=[N+]([O-])c1ccc(O)c(-c2cc(C(F)(F)F)nc(-c3ccccc3)n2)c1	4.6% (inactive)

SMILES	displacement
COCCOC(=O)c1ccc(NC(=O)COc2cc(C)c(Cl)c(C)c2)cc1	0.2% (inactive)
C=CCN1C(=O)/C(=C\c2ccc(I)o2)C(=O)NC1=S	0.9% (inactive)
Cc1ccc(C)n1-c1ccc(Cl)c(C(=O)O)c1	83.5% (active)
CCOc1ccc(N2C(=O)NC(=O)/C(=C\c3ccc(I)o3)C2=O)cc1	0.7% (inactive)
O=C1NC(=S)N/C1=C/c1ccc(-c2cc([N+](=O)[O-])ccc2Cl)o1	17.3% (inactive)
CC(=O)Nc1ccccc1NC(=O)COc1ccc(Cl)cc1C	-3.3% (inactive)
CN(C)c1ccc(/C=C2/SC(N=Nc3c(O)[nH]c4ccccc34)=NC2=O)cc1	17.1% (inactive)
O=C(O)c1ccc(-n2cccc2)cc1O	-0.2% (inactive)
Cc1c(C(=O)Nc2ccc(-c3nc4cc(Cl)ccc4o3)cc2)cccc1[N+](=O)[O-]	-7% (inactive)
Cc1cc(C(=O)O)ccc1-n1c(C)ccc1C	61.3% (active) and 37.4% (inactive)
C=CCN1C(=O)/C(=C\c2ccc(-c3ccc([N+](=O)[O-])cc3)o2)C(=O)NC1=S	2.8% (inactive)
Cc1ccc(NC(=O)CSc2nnc(-c3ccccc3Br)o2)cc1C	-2.9% (inactive)
Cc1ccc(-c2ccccc2)n1-c1cccc(C(=O)O)c1	-1.8% (inactive)
COC(=O)c1ccc(C(=O)OC)c(NC(=O)CSc2nnc(-c3ccccc3Cl)o2)c1	1.6% (inactive)
O=C1N=C(N=Nc2c(O)[nH]c3ccccc23)S/C1=C/c1ccc(Br)cc1	82.1% (active)
O=c1oc2c(O)c(O)ccc2c2c1CCC2	1.2% (inactive)
COc1ccc(CCNC(=O)CSc2nc3ccccc3o2)cc1OC	0.2% (inactive)
Cc1nc(=O)c(-c2ccccc2)c(C)n1-c1ccc(C(=O)O)c(O)c1	0.2% (inactive)
COc1cccc(OCCOc2c(Cl)cc(/C=C3/SC(=S)NC3=O)cc2OC)c1	0.2% (inactive)
